IL-1B inflam inh: blocks inflammasome-driven IL-1 beta release | activity change, % at 57.5 µM | hit rate 4.7% among 360,000 | THP-1 LPS/ATP IL-1B secretion, AlphaLISA, 16 h; active compounds read low; in the data active = activity change below about -50%; inconclusive = mostly about -30% to -49%
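Secreted IL-1B measured by AlphaLISA bead assay after 16 h compound exposure of THP-1 cells; compounds (final up to 57.5 uM) added 1 h before LPS (250 ng/mL) and ATP (1.25 mM) stimulation; lower signal means less secretion.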
TDP1 inh: inhibitors of human tyrosyl-DNA phosphodiesterase TDP1; AID 485290; Potency, µM (titrated, usually from 130 µM), without a hit: at the top dose activity change, negative = inhibition, most hits filed as inhibitors; recombinant TDP1, AlphaScreen DNA substrate cleavage; hit rate 0.28% among 350,000; Q9NUW8; note: potency is the fitted concentration of half-maximal effect; nearly all actives have a fitted effect of over 40% in size
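Compounds were preincubated with Tdp1 (1 nM final) for 15 min at room temperature before substrate (15 nM final) started a 5 min reaction; beads (10 ug/ml final) were then added for 10 min before AlphaScreen detection.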
Six1-Eya2 inh: Six1/Eya2 interaction inhibition; Q15475+O00167; AlphaScreen GST-Six1/His-Eya2 binding, biochemical; active compounds read low; activity change, % (test concentration not listed); hit rate 0.56% among 360,000; in the data active = activity change below about -65%; inconclusive = mostly about -30% to -63%
Target sequence (O00167 whole entry, looked up): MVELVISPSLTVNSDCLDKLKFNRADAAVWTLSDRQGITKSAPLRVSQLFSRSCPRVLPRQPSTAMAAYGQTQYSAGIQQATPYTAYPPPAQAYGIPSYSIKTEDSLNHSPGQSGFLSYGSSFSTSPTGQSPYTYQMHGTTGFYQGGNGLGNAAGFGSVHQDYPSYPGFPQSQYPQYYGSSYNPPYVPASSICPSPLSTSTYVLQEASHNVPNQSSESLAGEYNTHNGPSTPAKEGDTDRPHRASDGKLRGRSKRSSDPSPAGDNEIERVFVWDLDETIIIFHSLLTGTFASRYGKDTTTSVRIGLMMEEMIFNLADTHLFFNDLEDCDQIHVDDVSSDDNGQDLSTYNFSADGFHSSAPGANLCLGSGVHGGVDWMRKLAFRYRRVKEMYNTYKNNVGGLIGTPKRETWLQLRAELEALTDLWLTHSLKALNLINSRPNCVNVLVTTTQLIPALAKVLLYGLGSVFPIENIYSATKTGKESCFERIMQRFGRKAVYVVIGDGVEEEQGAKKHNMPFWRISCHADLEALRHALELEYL
Target sequence (Q15475 whole entry, looked up): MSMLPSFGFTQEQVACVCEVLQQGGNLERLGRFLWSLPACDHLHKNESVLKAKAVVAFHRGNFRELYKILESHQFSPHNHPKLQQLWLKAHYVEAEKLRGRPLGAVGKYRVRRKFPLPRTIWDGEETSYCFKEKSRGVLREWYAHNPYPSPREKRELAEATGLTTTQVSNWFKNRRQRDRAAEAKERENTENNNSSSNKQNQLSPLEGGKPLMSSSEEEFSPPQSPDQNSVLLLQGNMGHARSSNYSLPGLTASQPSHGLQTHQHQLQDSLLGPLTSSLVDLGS
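AlphaScreen luminescence read after one hour at 37 °C in darkness. Pin-transferred compounds met GST-Six1 and His-Eya2 protein (5X stock 250 nM/500 nM) plus glutathione donor and Ni-chelate acceptor beads (5X, 50 ug/mL).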
CtBP-E1A inh: CtBP/E1A binding inhibition | AlphaScreen GST-E1A/His-CtBP binding, 1536-well; active compounds read low | activity change, % (concentration not given with the values) | hit rate 0.49% among 340,000 | AID 651724; in the data active = activity change below about -65%; inconclusive = mostly about -30% to -63%
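Homogeneous bead-based format: GST-tagged E1A captured on glutathione donor beads, His-tagged CtBP on nickel acceptor beads; compounds precede bead addition by 2 h at 37 °C.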
TDP1 cell noCPT: qHTS for Inhibitors of human tyrosyl-DNA phosphodiesterase 1 (TDP1): qHTS in cells in absence of CPT | hit rate 15% among 420,000 | Potency, µM (top dose mostly 46.2 µM), for the others: top-dose activity change, negative = growth inhibition, most hits filed as inhibitors | DT40 Tdp1-/- hTDP1 cells, no CPT, ATP luminescence, 48 h | AID 686978, 2013; note: potency is the fitted concentration of half-maximal effect; nearly all actives have a fitted effect of over 55% in size
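Compound effects on proliferation are scored in DT40 Tdp1-/-;hTDP1 cells in the absence of CPT. ATP levels (CellTiter-Glo luminescence) are recorded after a ≥48 hr, 37 °C incubation.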
DT40 TDP1 CPT: growth inhibition of DT40 Tdp1-/-;hTDP1 cells with camptothecin (screen for TDP1 inhibitors) | chicken DT40 Tdp1-/-;hTDP1 cells + 20 nM CPT, ATP luminescence, 48 h | Potency, µM (top dose mostly 46.2 µM), for inactives: top-dose activity change, negative = growth inhibition, most hits filed as inhibitors | hit rate 12% among 420,000 | AID 686979; note: potency is the fitted concentration of half-maximal effect; nearly all actives have a fitted effect of over 55% in size
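Chicken DT40 Tdp1-/- cells complemented with human TDP1, 400 cells/well, exposed to compounds plus 20 nM camptothecin for at least 48 h at 37 C; viability read as ATP content by CellTiter-Glo luminescence.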
Active calls of the source: *; u = inconclusive; x = not tested or not shown; [ ] = dose if it differs, or a comment. The list is not random: actives were taken first. Their share in the collection is about 18%. Unless noted, calls come from the whole dose curve; as a rule, active = well fitted curve in the direction sought with a large enough effect; inconclusive = small, poorly fitted or top-dose-only effect, or another doubt; inactive = no such curve, though single readings can be large; an effect the other way counts as inactive or inconclusive. % is set by controls: 0 for no effect and ±100 for the full control effect.

SMILES	IL-1B inflam inh	TDP1 inh	Six1-Eya2 inh	CtBP-E1A inh	TDP1 cell noCPT	DT40 TDP1 CPT
Cc1cc(Cl)ccc1NC(=S)NCc1ccc(F)cc1	-56.4*	5.4%	0.5	-0.5	u	2.8%
CN(C)S(=O)(=O)c1cccc(NC(=S)N/N=C/c2cccc(O)c2)c1	26.5	2.4%	-15.3	-9.6	-23.9%	u
CN1C(=O)CSc2ccc(NC(=O)Nc3ccccn3)cc21	-60.0*	-0.7%	-2.1	-3.4	u	29.1µM*
O=C(NCc1cccs1)C(=O)NCC(c1ccco1)N1CCN(c2ccccc2F)CC1 (stereo not drawn)	17.0	2.4%	-3.6	0.3	u	23.1µM*
CCn1c(C)nc2cc(C(=O)N/N=C/c3ccccc3)ccc21	-17.7	2.5%	-14.3	-23.0	-17.5%	7.0%
COc1ccc(Cl)cc1NC(=O)CCCN1C(=O)CCC1=O	13.9	4.0%	2.8	-1.0	-6.0%	-17.5%
CC1=[N+](C)c2ccc3ccccc3c2C1(C)C	-15.1	13.3%	-25.9	-17.2	2.31µM*	2.59µM*
COc1ccccc1-n1c(-c2ccccc2)c[nH]c1=S	41.1	8.8%	-11.4	0.3	16.4µM*	18.4µM*
CC(=O)N1CCc2c(sc3c2c(=O)n(-c2ccccc2)c(=O)n3CC(=O)c2ccccc2)C1	x	-1.0%	x	x	-29.4%	25.2%
COc1ccccc1C1CN(Cc2c(O)cccc2OC)Cc2ccccc2O1 (stereo not drawn)	x	x	x	x	-18.5%	5.6%[9.04 µM]
CCCOc1ccc(C2C(=O)N(C3CCCCC3)CC(=O)N2CCC)cc1OC (stereo not drawn)	-14.8	1.0%	-2.3	-1.8	u	u
Cc1cc(C)c(S(=O)(=O)Nc2cccc(C(F)(F)F)c2)c(C)c1	x	10.7%[56.1 µM]	x	x	u	u
CCOC(=O)c1c(NC(=O)COC(=O)c2cccnc2OCC)sc(C(=O)N(CC)CC)c1C	-60.1*	-1.0%	-4.8	-16.9	18.4µM*	u
CC1(C)CC(=O)C(C2(O)C(=O)Nc3ccccc32)CO1 (stereo not drawn)	5.7	-6.0%	3.7	-1.7	-11.1%	18.6%
CSc1ccc(CCNC(=O)CCc2c(C)nc3c(-c4ccccc4)c(C)nn3c2C)cc1	x	9.2%	x	x	20.6µM*	u
COc1ccc(F)cc1C(=O)C1CCCN(Cc2cnc(N3CCCC3)s2)C1 (stereo not drawn)	25.6	2.7%	3.9	-1.5	-20.2%	-1.8%
Cn1ncc(S(=O)(=O)Cc2ccccc2)c(Cl)c1=O	x	4.7%	2.5	7.1	3.26µM*	1.46µM*
COc1ccc(NC(=O)C(CC(=O)O)C(C)c2ccccc2)cc1 (stereo not drawn)	45.3	0.0%	12.3	5.9	u	16.4µM*
Cc1ccc2[nH]c(CCN(C)C)c(CN3CCOCC3)c2c1	-23.5	0.4%	0.3	1.8	u	20.6µM*
COc1ccc(-c2cc(C(F)(F)F)nc(SCC(=O)NCCc3ccccc3)n2)cc1	x	2.1%	x	x	u	-29.7%
CCn1cc(CNC(=O)c2cccc([N+](=O)[O-])c2)cn1	6.5	0.0%	1.0	1.2	12.7%	7.0%
O=C(N/N=C/c1ccc(-c2ccc([N+](=O)[O-])cc2)o1)c1cccnc1	-11.4	-14.3%	-11.2	-1.6	-21.7%	1.2%
Cc1ccc(S(=O)(=O)N2CCC(=O)N([C@H](COCc3cccc(C(F)(F)F)c3)Cc3ccccc3)CC2)cc1	x	4.1%[96 µM]	x	x	x	x
O=C(C1=C[C@H](C2CCCCC2)C[C@H](OCCCCO)O1)N1CCN(Cc2ccccc2)CC1	-8.7	2.6%	-6.9	-4.9	u	20.6µM*
O=C(NC1CCCCC1)N(c1ccccc1)c1nnc(-c2cccc([N+](=O)[O-])c2)s1	-6.3	x	-14.6	-10.8	11.6µM*	25.9µM*
SMILES	IL-1B inflam inh	TDP1 inh	Six1-Eya2 inh	CtBP-E1A inh	TDP1 cell noCPT	DT40 TDP1 CPT
COc1ccc(C)cc1NC(=O)CSCc1cc(=O)n2c(C)csc2n1	12.2	-8.8%	7.6	1.2	-11.2%	4.4%
NCCNCCNCCN	-14.9	11.0%	-84.3*	-93.3*	-1.0%	-27.1%
COc1ccc(NC(=O)c2c(-c3ccc(C)cc3)nnc3ccccc23)cc1OC	x	5.3%	x	x	-20.2%	-14.6%
Cc1ccccc1OCCC(=O)Nc1ccc(S(=O)(=O)N(C)C2CCN(C)CC2)cc1	-60.9*	x	-22.9	-4.8	u	u
O=S1(=O)CCO[C@H]2Cc3ccccc3[C@H]2N1Cc1ccccc1Br	-1.1	x	-1.7	-0.4	23.1µM*	u
COc1ccc(N2CCN(Cc3cc(=O)oc4cc(C)c(Cl)cc34)CC2)cc1	0.1	-2.3%	-5.7	-0.1	-22.5%	u
C/C=C1\COC(C(=O)NCc2cccc(OC)c2OC)(C(F)(F)F)C=C1C=C1CCCCC1 (stereo not drawn)	u	4.4%	9.1	-3.4	16.4µM*	14.6µM*
O=C(c1ccc(S(=O)(=O)Nc2ccccc2F)cc1)N1CCN(c2ccccn2)CC1	24.5	0.7%	-1.8	-0.9	u	u
Cc1cc(C)cc(N2C(=O)CSC23C(=O)N(Cc2c(F)cccc2Cl)c2ccccc23)c1 (stereo not drawn)	x	8.5%	x	x	16.4µM*	16.4µM*
CCOC(=O)C(NC(=O)c1ccccc1Cl)(Nc1sc2c(c1C(N)=O)CCC2)C(F)(F)F (stereo not drawn)	10.0	2.7%	0.9	x	u	u
O=S1(=O)C[C@@H](N2CCN(c3ccccn3)CC2)[C@H](COCc2ccccc2)N1	53.6	x	4.3	4.3	-11.6%	-6.5%
Cc1ccc(NC(=O)CN2CCCN(Cc3cc(C)ccc3C)S2(=O)=O)c(Cl)c1	x	8.5%	x	x	u	18.4µM*
Cc1csc(NC(=O)CSc2nnc(NC(=O)C3CC(=O)N(c4ccccc4)C3)s2)n1 (stereo not drawn)	8.7	5.6%	-7.4	-1.4	-19.4%	-1.7%
COc1ccccc1OCCNC(=O)c1ccc(S(=O)(=O)N(C)C)cc1	-9.0	2.0%	0.9	-6.3	-5.2%	-20.7%

Source: PubChem (National Center for Advancing Translational Sciences (NCATS))
